Screening data: PubChem, National Center for Advancing Translational Sciences (NCATS)
Compounds with a hit are over-represented: about 4.6% of the library has one in this group of screens.
TRHR PAM: allosteric enhancers of human TRH receptor | P34981 | TRHR cells, fluo-8 calcium fluorescence, EC20 TRH enhancement | enhancement, % at 2 µM | 360,000 compounds, 0.66% hits; in the data active = enhancement above about 30%; note: 0% is about no effect
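TRHR-expressing cells loaded with fluo-8 calcium dye were read kinetically (ex 480/em 530) during compound addition, then stimulated with an EC20 of TRH (10 nM final). Enhancement of the Gq-mediated intracellular calcium response was scored.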
D1 antag: human D1 dopamine receptor antagonism | P21728 | HEK293 TREx D1 cells, calcium flux, dopamine EC80; stronger effect = lower value | activity change, negative = inhibition, % at 10 µM | 360,000 compounds, 3.2% hits; in the data active = activity change below about -30%; note: % is set by controls: 0 for no effect and ±100 for the full control effect
Target sequence (P21728 whole entry, looked up): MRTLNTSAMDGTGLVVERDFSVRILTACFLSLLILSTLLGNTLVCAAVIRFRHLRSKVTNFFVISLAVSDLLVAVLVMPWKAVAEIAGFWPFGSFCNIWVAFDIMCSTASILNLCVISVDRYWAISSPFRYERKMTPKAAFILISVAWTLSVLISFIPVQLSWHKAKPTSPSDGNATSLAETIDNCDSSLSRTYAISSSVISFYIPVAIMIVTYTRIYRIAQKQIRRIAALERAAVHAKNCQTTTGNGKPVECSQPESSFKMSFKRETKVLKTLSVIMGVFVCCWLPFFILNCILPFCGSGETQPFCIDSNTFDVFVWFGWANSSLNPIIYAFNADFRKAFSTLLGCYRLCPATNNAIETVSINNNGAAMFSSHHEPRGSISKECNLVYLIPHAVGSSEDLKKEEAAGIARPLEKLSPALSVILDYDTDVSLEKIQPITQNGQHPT
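After overnight tetracycline induction at 30 C, force-coupled D1 HEK293 cells took up a no-wash calcium dye at room temperature. Compounds were added and monitored 180 s, and the response to EC80 dopamine was then recorded.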
Epigenetic derep: regulators of epigenetic silencing causing reporter derepression in mouse cells | AID 1865 | murine LDR cells, GFP reporter derepression, 30 h | Potency, µM (series often up to 53.9 µM), for inactives: at the highest dose GFP activation, hits mostly activators | 280,000 compounds, 0.2% hits; active = well fitted activation curve with a large enough effect; inconclusive = small, poorly fitted or top-dose-only effect; note: potency is the fitted concentration of half-maximal effect; % of control where 0% means no effect; nearly all actives have a fitted effect of over 60% in size
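Murine LDR cells carrying a silenced, genomically integrated CMV-driven GFP reporter were exposed to compound for 30 hours at 37 C. After PBS washes, GFP-positive cells (20–120 um objects) were counted by laser-scanning microplate cytometry.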
D1 potentiator: potentiators of human D1 dopamine receptor; HEK293 TREx D1 cells, calcium flux, dopamine EC20 potentiation; AID 504651; 360,000 compounds, 0.036% hits; potentiation, % at 10 µM; P21728; in the data active = potentiation above about 30%; note: 0% is about no effect
D1 agonist: activates the human D1 dopamine receptor. activation, % at 2 µM. HEK293 T-REx D1 cells, calcium flux, agonist mode. 360,000 compounds, 1% hits. P21728; note: 0% is about no effect
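Agonism was scored from calcium flux recorded over 180 s (1 read/s) after pintool compound addition, following a 10-cycle baseline. Cells were inducible force-coupled HEK293 TREx D1, plated overnight at 30 C and loaded with no-wash calcium dye.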
TRHR agonist: activates the human TRH receptor. P34981. TRHR cells, calcium flux fluo-8, FDSS agonist mode. activation, % at 2 µM. 360,000 compounds, 0.18% hits; note: 0% is about no effect
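Steps: seed TRHR cells overnight; add fluo-8 no-wash Ca dye, RT 30 min–1.5 h; record 10 s baseline; pin-transfer compounds; monitor fluorescence 1 cycle/s for the agonist window. Calcium increases flag candidate agonists.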
Active calls of the source: *; ? = inconclusive; / = not tested or not shown; ! = not active in a repeat. Cut-off read from the data, not from the text of the source, unless noted: active = activation above about 30%; inactive = the rest.

SMILES	TRHR PAM	D1 antag	Epigenetic derep	D1 potentiator	D1 agonist	TRHR agonist
CCN(CC)S(=O)(=O)c1ccc(Cl)c(NC(=O)COc2ccc(OC)cc2)c1	2.9	-31.4*	-0.1%	1.4	8.4	0.6
COc1ccc(N2CCN(C(=O)c3cn(CC4CCCCC4)nn3)CC2)cc1	2.9	-34.1*	/	-2.6	10.1	-0.5
Nn1c(SCC(=O)Nc2ccc3c(c2)OCCO3)nnc1-c1cccnc1	-5.3	-37.4*	/	-1.1	2.2	0.2
Cc1cc(C(=O)CN2C(=O)NC(C)(CC(C)C)C2=O)c(C)n1-c1ccc2c(c1)OCO2 (centres undefined)	-6.2	-45.5*	0.0%	-3.9	4.7	0.1
CCCCOc1ccc(C(=O)CCN2CCCCC2)cc1	-11.5	-34.6*	-3.9%	-3.9	4.2	4.4
CCOC(=O)c1cccc(Nc2ccc3cc(S(=O)(=O)N4CCCCC4)ccc3n2)c1	0.4	-14.0	0.3%	-2.4	2.6	0.4
CCOc1ccc(Cn2c(CNS(=O)(=O)c3ccc(C(C)(C)C)cc3)nc3cccnc32)cc1	1.1	1.7	1.4%	3.5	3.1	-0.1
Cc1cccc(C)c1NC(=O)/C(C#N)=C/c1ccsc1	-2.3	-34.5*	0.0%	5.3	2.6	0.4
COc1ccccc1NC(=O)CSc1oc(-c2cccs2)nc1S(=O)(=O)c1ccccc1	-0.3	-16.4	2.8%	1.1	5.1	0.8
COc1cccc(OCCn2cc(C(=O)c3ccco3)c3ccccc32)c1	-0.7	-1.4	0.0%	-7.3	49.9*	-0.6
Cc1cccc(N(C)C(=O)CN(C)S(=O)(=O)c2ccc3[nH]c4c(c3c2)CCCC4)c1	1.8	-3.3	-1.2%	3.5	-2.1	-0.4
COc1ccc(OC)c(NC(=O)N2CCCC(C(=O)c3ccccc3OC)C2)c1 (centres undefined)	-0.2	-36.3*	-1.1%	-8.4	1.2	-1.7
COc1ccc(-n2c(O)c(/C=N/Nc3nc(C)cc(C)n3)c3ccccc3c2=O)cc1OC	-1.7	16.1	-3.5%	2.5	-2.0	0.4
COC(=O)c1ccc(Cn2cc(C(F)(F)F)ccc2=O)cc1	-3.2	-0.8	-5.3%	-4.7	4.1	0.5
CCOc1ccc(C2c3c(oc4ccccc4c3=O)C(=O)N2c2nnc(C)s2)cc1OC (centres undefined)	-0.4	-14.5	0.8%	-5.8	-0.3	0.5
CC(C)c1ccc(OCC(=O)N(Cc2cccs2)C2CCS(=O)(=O)C2)cc1 (centres undefined)	-3.2	-19.1	0.8%	-1.2	2.0	0.1
CCCN(CCC)C(=O)Cn1c(=O)n(-c2ccc(OC)cc2OC)c(=O)c2c3c(sc21)CCC3	-7.3	2.1	-1.8%	-0.4	-1.3	-0.6
Cc1cc(F)c(F)c(C(=O)N2CCCCC2C)c1Cl (centres undefined)	-4.0	-31.0*	0.1%	0.9	1.5	-0.2
COCCNC(=O)CN(c1cc(C(F)(F)F)ccc1Cl)S(C)(=O)=O	-3.3	-3.3	-8.8%	-1.4	1.3	-0.2
Cc1ccc(C)c(CSc2nc3c([nH]c4ccccc43)c(=O)n2C)c1	-2.5	6.5	0.0%	-1.6	0.7	0.0
CCc1ccc(C(=O)Nc2ccc(OC)c(S(=O)(=O)N3CCOCC3)c2)cc1	-1.6	-6.7	0.0%	3.4	4.7	-0.2
COc1cc(CN2CCCC(C(=O)Nc3cccc(-n4cccn4)c3)C2)ccc1F (centres undefined)	1.2	4.3	/	-10.8	13.2	-0.1
CC(C)c1ccc(/C=N/NC(=O)C2CCCC2)cc1	-6.2	-3.1	/	-1.1	3.1	-0.2
Cc1ccc(CS(=O)(=O)CCC(=O)NCc2cccs2)cc1	2.9	-32.5*	-2.3%	-8.4	-1.0	-0.6
Cc1ccc(NC(=O)C2CCC(N3C(=O)C4CCCCC4C3=O)CC2)cc1 (centres undefined)	5.5	-3.5	/	-6.3	2.0	0.0
SMILES	TRHR PAM	D1 antag	Epigenetic derep	D1 potentiator	D1 agonist	TRHR agonist
COc1ccc(CNCc2ccc3ccccc3c2)c(OC)c1	10.0	-20.4	/	-3.5	33.9*	0.7
COc1ccc(-n2nc(C(=O)Nc3cccc(Cl)c3)c3c4ccccc4n(C)c3c2=O)cc1Cl	-0.6	-32.5*	-0.7%	1.6	1.7	0.0
Cc1ccc2c(nc3s/c(=C/c4cccs4)c(=O)n32)c1C	0.1	1.8	?	0.7	2.1	-1.1
CCCC[n+]1ccn(-c2nc3ccccc3nc2[N-]S(=O)(=O)c2cccs2)c1	-1.9	15.1	10µM*	3.9	6.0	0.9
COc1ccc(-c2[nH]ncc2/C=N\NS(=O)(=O)c2ccc(Cl)cc2)cc1	1.1	-41.7*	-1.3%	-4.7	3.2	0.1
COc1ccc(C2CC3(CC(C)(C)NC(SC)=N3)Oc3cc(O)cc(C)c32)cc1 (centres undefined)	7.2	72.5	1.6%	2.8	262.7*	-0.1
Cc1ccnc(N/C=C(\C#N)c2nc(-c3cccc(Br)c3)cs2)c1	26.2	-35.8*	15.8µM*	-6.2	160.1*	0.0
NS(=O)(=O)c1ccc(NS(=O)(=O)c2ccc(NC(=S)Nc3ccccc3)cc2)cc1	-6.0	1.7	-1.1%	5.2	-0.2	0.7
O=C(Nc1ccc2oc(-c3cccnc3)nc2c1)c1ccc(-c2ccccc2OC(F)(F)F)o1	-0.1	-11.3	-1.6%	-1.9	0.8	-0.3
Cc1cc(=O)n(CC(=O)N2CCN(c3ccc(F)cc3)CC2)c2c1c(C)nn2C	12.3	-7.6	1.1%	-4.9	10.2	-0.3
CSc1ccc(CNC(=O)CCn2ccc3cc(S(=O)(=O)N4CCC(C)CC4)ccc32)cc1	7.3	8.5	2.1%	-1.8	1.4	0.4
COC(=O)CCC(=O)Nc1cccc(C(=O)Nc2cccc(Cl)c2)c1	3.6	6.8	-1.2%	-2.0	31.2*	0.0
CCN(CC)c1ccc2cc(S(=O)(=O)c3ccc(Cl)cc3)c(=O)oc2c1	7.1	-6.6	?	20.8	272.1*	109.8*
COc1ccc(Nc2cc(C(=O)NCCCN(C)Cc3ccccc3)c3ccccc3n2)cc1	3.8	-45.9*	-0.6%	-3.9	43.4*	3.5
CCCCNC(=O)CNC(=S)N(Cc1ccccc1F)C1CCCCC1	-1.0	-36.7*	1.3%	-3.0	0.1	-1.4
O=C(Nc1ccccc1)c1cc(N2CCOCC2)nc2ccccc12	1.2	-55.4*	-7.3%	-0.1	0.5	-0.1
CC1CCN(c2ccc3c(c2)S(=O)(=O)c2cccc(C(=O)NC4CCCCC4)c2C3=O)CC1	-1.9	-30.8*	/	-1.5	34.5*	39.0*
COc1ccc(NC(=O)CSc2nnc(NC(=O)C3CC3)s2)cc1OC	14.1	-35.8*	/	-13.3	0.8	0.8
CN(C)CCNC(=O)Cn1c(=O)c2cccn2c2ccc(F)cc21	0.0	5.3	3.9%	-5.2	37.1*!	0.7
COc1ccc2[nH]c3nc(SCC(=O)Nc4cccc(NC(C)=O)c4)nnc3c2c1	-1.1	4.5	/	-5.0	-0.5	1.8
